91 compounds from PubChem BioAssay AID463115 (University of Pittsburgh Molecular Library Screening Center, 2010) can be followed below.

SMILES strings stand for the structures. Among all 220,000 compounds or so, about 130 (0.059%) were called active. Cut-off read from the data, not from the text of the source: active = inhibition above about 25%; inactive = the rest. The sample as a whole holds a higher share of actives than the screen did.

In the experiment the target is Furin (Homo sapiens) (UniProt P09958). The experiment in a line: furin protease activity blockers – biochemical, fluorescence intensity, primary screen (AID 463115). The note with it: purified furin, fluorogenic substrate cleavage, hits give high values; at 30 µM unless noted.
Sequence of Furin (Homo sapiens) (P09958 108-714 limits assumed): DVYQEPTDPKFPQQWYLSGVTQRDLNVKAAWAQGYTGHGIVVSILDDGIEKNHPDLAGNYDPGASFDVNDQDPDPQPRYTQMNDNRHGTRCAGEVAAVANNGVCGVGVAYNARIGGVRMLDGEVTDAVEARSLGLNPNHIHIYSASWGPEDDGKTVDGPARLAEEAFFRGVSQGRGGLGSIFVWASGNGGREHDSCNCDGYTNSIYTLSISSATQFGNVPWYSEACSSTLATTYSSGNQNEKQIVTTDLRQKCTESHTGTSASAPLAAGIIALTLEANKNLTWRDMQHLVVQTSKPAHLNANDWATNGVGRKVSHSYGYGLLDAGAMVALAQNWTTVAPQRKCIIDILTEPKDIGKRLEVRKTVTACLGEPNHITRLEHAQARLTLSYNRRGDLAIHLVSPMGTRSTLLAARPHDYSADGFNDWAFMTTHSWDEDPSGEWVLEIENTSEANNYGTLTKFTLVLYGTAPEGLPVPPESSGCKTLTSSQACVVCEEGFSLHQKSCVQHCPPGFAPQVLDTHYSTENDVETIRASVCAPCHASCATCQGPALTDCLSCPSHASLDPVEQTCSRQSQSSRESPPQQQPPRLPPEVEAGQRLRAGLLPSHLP
The inhibition is the relative decrease from the control value, in per cent. For the compound `O=C(Nc1cnn(Cc2ccc(Cl)cc2)c1)C1CCCC1`, the inhibition is -14.4% [at 20 µM] (inactive).
Under `Cc1cc(NC(=O)CSc2nc3ccccc3n2CC(C)C)no1` stands -16.9% (inactive).
`Cn1c(CCCOc2ccc(Cl)cc2Cl)n[nH]c1=S`: the inhibition is -27% (inactive).
`C=C(C)Cn1c(C)cc(C)c(S(=O)(=O)c2ccccc2C)c1=O`: the inhibition is 5.86% [at 20 µM] (inactive).
With `Cc1cc(OC(=O)c2ccccc2Cl)ccc1N1C(=O)CCC1=O`, the inhibition is -16% (inactive).
The result for `CCOn1c(=O)c(=O)n(O)c2ccccc21` reads -4.13% (inactive); that for `CCCN(CCC)CC(O)COc1ccccc1C(=O)Nc1ccccc1` (stereo unspecified), -22.6% (inactive).
In the case of `C=CCn1c(C(C)NC(=O)CC)nc2ccccc21` (stereo unspecified), the inhibition was -10.5% [at 20 µM] (inactive).
Under `COc1ccc(CCNC(=O)C(=O)NCc2ccccc2C)cc1OC` stands -21% (inactive).
On to `CCN=C1S/C(=C\c2cc(Br)ccc2OCC(=O)OCC)C(=O)N1CC`, for which the inhibition was -4.2% (inactive).
With `Fc1ccc(COc2cccc(-c3n[nH]c(=S)o3)c2)cc1`, the inhibition is -11.9% (inactive).
As to `Cc1ccc2nc(COc3ccc(N(C)S(=O)(=O)c4ccccc4)cc3)cc(=O)n2c1`, the inhibition was -21.2% (inactive).
Turning to `COC(=O)C1=C(N)Oc2c(oc(CO)cc2=O)C1c1c(F)cccc1Cl` (stereo unspecified), the inhibition is -27.8% (inactive).
Turning to `Cc1nc(CNS(=O)(=O)c2cc([N+](=O)[O-])ccc2C)cs1`, the inhibition was 10.1% (inactive).
`NNc1nc2c(Cl)cccc2s1`: the inhibition is -15.9% (inactive).
Take `NC(N)=NCCCc1cn(CC(=O)N2CCNCC2)nn1`: the inhibition was -18.6% (inactive).
Take `COc1ccc(C2=NOC3(CC(=O)N(c4ccc(Cl)cc4)C3=O)C2)c(OC)c1` (stereo unspecified): the inhibition was -21.1% [at 20 µM] (inactive).
The result for `CCC(=O)Nc1nc2ccccc2n1Cc1ccccc1C` reads -19.3% (inactive); that for `CC1CN(S(=O)(=O)c2ccc(C(=O)NN3CCN(C)CC3)cc2)CC(C)O1` (stereo unspecified), -23.8% (inactive).
Consider `O=c1[nH]c(CCl)nc2cc(-c3ccc(Cl)cc3)sc12`, for which the inhibition is -0.616% [at 20 µM] (inactive).
Take `Nc1c(NCCc2ccccc2)c2ccccc2oc1=O`: the inhibition was -0.514% (inactive).
`Cc1ccc(NC(=S)N(CCN(C)C)Cc2cccs2)cc1C`: the inhibition was -9.92% (inactive).
As for `CCc1ccc(NC(=O)CC2C(=O)NCCN2C(=S)Nc2ccccc2)cc1` (stereo unspecified), the inhibition was -22.7% (inactive).
With `O=C(c1ccc(OC2CCN(C(=O)c3cccnc3)CC2)cc1)N1CCCCCC1`, the inhibition was -20.3% (inactive).
Under `CCOc1ccc(NC(=S)NC(=O)/C=C/c2ccc(OC)cc2)c([N+](=O)[O-])c1` stands -14.6% (inactive); under `O=C(O)/C(=C/c1cccnc1)NC(=O)c1ccccc1`, -17.1% (inactive); under `Cc1ccc(N(Cc2cc3ccccc3[nH]c2=O)C(=O)c2cccs2)cc1`, -16% (inactive).
In the case of `Cc1ccccc1NC(=O)Nc1ccccc1N1CCCCC1`, the inhibition is -10.3% (inactive).
With `CCOC(=O)/C(C#N)=C\c1c(C)cc(C)c(COC(C)=O)c1C`, the inhibition is -3.87% [at 20 µM] (inactive).
For the compound `O=C(Nc1cccc(Cl)c1)c1cc([N+](=O)[O-])ccc1N1CCN(CCO)CC1`, the inhibition was -21.2% (inactive).
Under `CC1(C)CC(=O)C(CC(=O)N2CCC(Cc3ccccc3)CC2)C(=O)C1` stands -13% (inactive); under `CCCCNC(=O)OC(C)CNC(=O)OC` (stereo unspecified), -9.97% [at 20 µM] (inactive); under `CC(C)C1Nc2c(C(=O)O)cccc2C(Nc2ccccc2C(=O)O)C1(C)C` (stereo unspecified), -28% (inactive).
With `CC(Sc1nnc(Cc2ccc([N+](=O)[O-])cc2)o1)C(N)=O` (stereo unspecified), the inhibition is -20.4% [at 20 µM] (inactive).
As for `CC(C)(C)NC(=O)c1cccc(NC(=O)Cc2ccc(Br)cc2)c1`, the inhibition is -14.8% (inactive).
For the compound `O=C(NC1CCN(Cc2ccccc2)CC1)c1c(F)cccc1F`, the inhibition was -12.2% (inactive).
For the compound `O=S(=O)(c1ccc(F)cc1)N1CCN(Cc2ccccc2C(F)(F)F)CC1`, the inhibition is -12.9% (inactive).
On to `O=C(O)CC/C(=N\NC(=O)c1ccc(F)cc1)c1ccc(Br)cc1`, for which the inhibition is -17.1% (inactive).
As to `O=C1N=C(N2CCc3ccccc3C2)S/C1=C\c1ccc(O)cc1`, the inhibition is -5.76% (inactive).
Under `O=C(CC1SCCNC1=O)Nc1ccc(Cl)c(Cl)c1` (stereo unspecified) stands -21.8% (inactive); under `O=C(Nc1ccccc1C(=O)N1CCOCC1)c1ccc(Cl)cc1`, -16.3% (inactive); under `CCCC1OC23CCCCC2C(C#N)(C#N)C1(C#N)C(=N)O3` (stereo unspecified), -12.5% (inactive).
For the compound `O=C(NNc1cc(Cl)ccc1Cl)c1cccnc1Cl`, the inhibition was -21.6% (inactive).
As to `Cc1oc(-c2ccccc2Cl)[n+]([O-])c1C`, the inhibition was -9.84% [at 20 µM] (inactive).
In the case of `CCC(=O)N(Cc1cc2ccccc2[nH]c1=O)c1ccc(OC)cc1`, the inhibition is -11.6% (inactive).
On to `CCCNS(=O)(=O)c1ccc(CCC(=O)N2CCCC2)cc1`, for which the inhibition is -15.5% (inactive).
The result for `CCC(=O)Nc1sc(C(=O)Nc2ccccc2)c(C)c1C(=O)OC` reads -21.3% (inactive); that for `Cn1c(SCC(=O)Nc2ccc(Cl)cc2)nc(O)cc1=O`, -15% (inactive).
Under `Cn1c(SCC(=O)c2ccc(F)cc2)nnc1-c1ccccn1` stands -22.4% (inactive); under `O=C1C=C(c2ccc(Cl)cc2)C(=O)N1Nc1ccccc1`, -9.42% [at 20 µM] (inactive); under `CCOC(=O)Cn1c(=O)oc2cc(S(=O)(=O)NCC3CCCO3)ccc21` (stereo unspecified), -8.46% (inactive).
For `C=C(C)C1CC=C(C)/C(=N/NC(=O)CCCNc2cccc(C)c2)C1` (stereo unspecified), the inhibition is -8.06% (inactive).
As to `O=C(/C=C/c1ccc(Cl)cc1)Nc1ccc(Br)cn1`, the inhibition is -19.6% (inactive).
As for `CC(C)(C)NC(=O)NC(=O)COC(=O)Cc1ccc(Cl)cc1Cl`, the inhibition was -11.5% (inactive).
Under `CCOC(=O)c1nnn2c1nc(N1CCN(c3ccccc3)CC1)c1ccccc12` stands -23.3% (inactive); under `Cc1nnc(SCC(=O)NC2CCCC2)s1`, -7.06% [at 20 µM] (inactive); under `O=C(c1cccc([N+](=O)[O-])c1)N1CCN(C(=O)c2ccco2)CC1`, -10.7% (inactive).
Under `Cc1ccc(-n2nc3cc(C)c(NC(=O)c4cccnc4)cc3n2)cc1` stands 34.8% [at 20 µM] (active); under `CCCc1c(C(=O)O)cnn1-c1ccc(Cl)cc1`, -33.8% (inactive).
As for `CN(C)c1ccc(/C=N/NC(=O)C(O)c2ccc(Br)cc2)cc1` (stereo unspecified), the inhibition is -19% (inactive).
As to `C=CCOc1ccc(/C=N/NC(=O)C(C)Sc2ccccn2)cc1OCC` (stereo unspecified), the inhibition is -21.6% (inactive).
With `O=C(C1=C[C@H](c2coc3ccccc3c2=O)C[C@H](OCc2ccc(CO)cc2)O1)N1CCN(Cc2ccccc2)CC1`, the inhibition is -22.1% (inactive).
The result for `C=CCOC(=O)C1=C(C)NC(C)=C(C(=O)OCC=C)C1c1cccs1` reads -8.1% [at 20 µM] (inactive); that for `O=C(NCc1cccnc1)Nc1cccc(NC(=O)NCc2cccnc2)c1F`, -13.7% (inactive); that for `O=C1CCCC(O)=C1C=NCCc1ccccc1`, -20.8% (inactive).
As for `COC(=O)c1ccc(C(=O)OC)c(NC(=S)N2CCN(c3ccc(F)cc3)CC2)c1`, the inhibition was -22.8% (inactive).
Under `CC(C)(C)c1nc2ccccc2c(=O)n1N1C(=O)c2ccccc2C1=O` stands -15.6% [at 20 µM] (inactive); under `CSc1nc(C)nc(C2CC2)c1C#N`, -16.6% (inactive); under `CCN(CC)c1ccc(NC(=O)C2CCC(CNc3c(N4CCCC4)c(=O)c3=O)CC2)c(C)c1` (stereo unspecified), -28.8% (inactive).
For the compound `CCCC(=O)NC(C)C(c1cccs1)N1CCN(c2ccccc2)CC1` (stereo unspecified), the inhibition is 25.4% [at 20 µM] (active).
The result for `Cc1ccc(N(C(=O)Cc2cccs2)C2C=CS(=O)(=O)C2)cc1Cl` (stereo unspecified) reads -2.17% (inactive); that for `CN(C)c1ccnc2sc3c(=O)n(-c4ccc(Cl)cc4)cnc3c12`, -7.85% [at 20 µM] (inactive); that for `CCO[C@H]1OC(C(=O)N2CCCCCCC2)=C[C@@H](c2ccc(C(F)(F)F)cc2)[C@@H]1CCCO`, -28% (inactive).
The result for `CC(=O)c1sc(NC(=O)c2cccc3ccccc23)nc1C` reads -10.7% [at 20 µM] (inactive).
The result for `CC(C)NC(=O)C(=O)N/N=C/c1ccco1` reads -9.76% [at 20 µM] (inactive); that for `CC1=C(C)CC(C(=O)NC(C)CCc2ccccc2)C(C(=O)O)C1` (stereo unspecified), -15% (inactive).
In the case of `CCC(C)(C)NC(=O)CN(C(=O)C(=O)Nc1ccc2c(c1)OCCO2)C(C)(C)CC`, the inhibition is -14.5% (inactive).
In the case of `COc1cc(OC)c(C(=O)OC(C)C(=O)Nc2cc(C(F)(F)F)ccc2Cl)cc1OC` (stereo unspecified), the inhibition was -12.3% (inactive).
As for `O=C(Nc1nccs1)C1CCN(S(=O)(=O)c2ccc(Cl)c(C(F)(F)F)c2)CC1`, the inhibition was -14.1% [at 20 µM] (inactive).
With `COCCN1C(=O)N[C@@H](CCc2ccccc2)[C@H](C(C)=O)[C@H]1C`, the inhibition is -15.4% (inactive).
With `COc1ccc(/C=C/C(=O)c2ccc(NS(=O)(=O)c3ccc(C)cc3)cc2)cc1O`, the inhibition is -7.18% (inactive).
Take `Cc1ccc(-n2nc3cc(Cl)c(NC(=O)c4ccco4)cc3n2)cc1`: the inhibition was -6.45% [at 20 µM] (inactive).
`COc1ccccc1N1CCN(/N=C\C(Br)=C\c2ccccc2)CC1`: the inhibition was -19% (inactive).
Take `CC(NC(=O)Nc1ccccc1)C(c1cccs1)N1CCN(c2ccccc2)CC1` (stereo unspecified): the inhibition is -13.8% (inactive).
For `CC(C)C(O)C1CCN(Cc2nc(Cc3ccccc3Cl)no2)CC1` (stereo unspecified), the inhibition was -21.2% (inactive).
Consider `CN(C)/N=C/c1cn(-c2ccccc2)nc1-c1cccnc1`, for which the inhibition is 1.34% (inactive).
`Clc1ccc(C[n+]2cc(-c3ccccc3)n3c2CCC3)cc1`: the inhibition is -20.2% (inactive).
In the case of `NNC(=O)c1cnn(-c2ccccc2)c1C(F)(F)F`, the inhibition is -29% (inactive).
In the case of `COC(=O)c1sc(NC(=S)NC(=O)c2ccc(C)cc2)nc1C`, the inhibition was -11.8% (inactive).
The result for `COc1ccc(OC)c(S(=O)(=O)NCCC(C)C)c1` reads -25.7% (inactive); that for `Cc1cc(Cl)c(S(=O)(=O)N(C)C)cc1OCC(N)=O`, -12.9% [at 20 µM] (inactive).
